# Data from PubChem BioAssay (NCATS).
# Records with an inconclusive call do not appear. Active and inactive are the calls of the source. Unless noted, calls come from the whole dose curve; as a rule, active = well fitted curve in the direction sought with a large enough effect; inconclusive = small, poorly fitted or top-dose-only effect, or another doubt; inactive = no such curve, though single readings can be large; an effect the other way counts as inactive or inconclusive.
# Legend:
# [1] = target: Estrogen receptor (Homo sapiens) (UniProt P03372); assay: qHTS assay for small molecule antagonists of estrogen receptor alpha signaling (AID 588513; active = well fitted curve in the direction sought with a large enough effect in the signal ratio, with a control signal flat, not every such curve was filed as active; the % refers to the signal ratio; note: potency is the fitted concentration of half-maximal effect)
# Method in brief: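 Cells were plated at 5000/well and incubated 4 h at 37 C. Compounds were added as 1:2 dilution series, duplicates. 17-beta-estradiol (0.5nM final) was added for 18 h before CCF4 detection.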
# [2] = target: Estrogen receptor (Homo sapiens) (UniProt P03372); assay: qHTS assay for small molecule agonists of estrogen receptor alpha signaling (AID 588514; calls by dose curve;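 note: 0% = vehicle only and 100% = reference agonist; nearly all actives have a fitted effect of over 70% in size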)
# Method in brief: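 Efficacy is expressed against 20 nM 17-beta-estradiol (100%) and DMSO basal (0%); EC50 from Hill equation. Assay: beta-lactamase reporter in ER-alpha-UAS-bla HEK 293 cells, 18 h compound incubation, CCF4 detection.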
# [3] = target: Glucocorticoid receptor (Homo sapiens) (UniProt P04150); assay: qHTS assay for small molecule agonists of glucocorticoid receptor signaling (AID 588532; active = well fitted curve in the direction sought with a large enough effect in the signal ratio, with a control signal flat; the % refers to the signal ratio;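 note: 100% = dexamethasone at 0.1 µM and 0% = DMSO only wells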); settings: HeLa MMTV-bla, beta-lactamase ratio, agonist, 18 h; activation: stronger effect = higher value, percent of dexamethasone control, DMSO zero
# Method in brief: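 MMTV-bla HeLa beta-lactamase reporter cells in 1% charcoal/dextran FBS medium, compounds up to 92 uM for 18 h at 37 C, CCF4 readout; normalized to 0.1 uM dexamethasone (100%), EC50 and efficacy from Hill fits.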
# [4] = target: Peroxisome proliferator-activated receptor gamma (Homo sapiens) (UniProt P37231); assay: qHTS assay for small molecule agonists of peroxisome proliferator-activated receptor gamma signaling (AID 588536; active = well fitted curve in the direction sought with a large enough effect in the signal ratio, with a control signal flat, not every such curve was filed as active; the % refers to the signal ratio; note: potency is the fitted concentration of half-maximal effect;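 for activation: 0% = DMSO basal wells and 100% = rosiglitazone at 2 µM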)
# Method in brief: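 This is an agonist-mode beta-lactamase reporter assay in HEK293 PPAR-gamma-UAS-bla cells with 1% charcoal/dextran FBS. Compound titrations ran 16 h at 37 C before CCF4 detection. EC50 and efficacy are Hill fits scaled to 2 uM rosiglitazone (100%) and DMSO basal.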
# [5] = target: Vitamin D3 receptor (Homo sapiens) (UniProt P11473); assay: qHTS assay for small molecule antagonists of vitamin D receptor signaling (AID 588541; calls by dose curve;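 note: receptor activated by calcitriol during compound treatment; series mostly up to about 77 µM; % is set by controls: 0 for no effect and ±100 for the full control effect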)
# Method in brief: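 VDR-UAS-bla HEK293T cells in 2% charcoal-stripped FBS were stimulated with 1-alpha,25-dihydroxyvitamin D3 (3 nM final) plus compound for 16 h at 37 C. The beta-lactamase CCF4 readout was normalized to 50 nM agonist and DMSO, and Hill fits gave IC50.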
# [6] = target: Vitamin D3 receptor (Homo sapiens) (UniProt P11473); assay: qHTS assay for small molecule agonists of vitamin D receptor signaling (AID 588543; calls by dose curve;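 note: 0% = DMSO basal and 100% = reference agonist control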)
# Method in brief: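 qHTS in agonist mode: compound titrations stimulate a VDR-driven β-lactamase reporter in HEK293T cells over 16 h at 37 °C. Response normalized to 50 nM 1α,25-dihydroxyvitamin D3 = 100%, DMSO = 0%; Hill fitting gives EC50 and maximal response.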
# [7] = target: Retinoic acid receptor RXR-alpha (Homo sapiens) (UniProt P19793); assay: qHTS assay for small molecule agonists of retinoid X receptor alpha signaling (AID 588544; calls by dose curve;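 note: 0% = DMSO basal wells and 100% = reference agonist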)
# [8] = target: Thyroid hormone receptor beta (Homo sapiens) (UniProt P10828); assay: qHTS assay for small molecule agonists of thyroid hormone receptor beta signaling (AID 588545; calls by dose curve;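 note: 0% = DMSO only and 100% = 10 nM T3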)
# Method in brief: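 Compounds were tested as agonists in TR-UAS-bla-GripTite HEK 293 cells. After 18 hrs at 37 C, CCF4 substrate was added and fluorescence read after 2 hrs at room temperature.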
# [9] = qHTS assay for small molecule antagonists of retinoid X receptor alpha signaling (AID 588546; active = well fitted inhibition curve with a large enough effect in the signal ratio, with a control signal flat, not every such curve was filed as active; the % refers to the signal ratio;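 note: cells stimulated with 9-cis-retinoic acid as agonist; % is set by controls: 0 for no effect and ±100 for the full control effect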); settings: HEK293T RXRa-UAS-bla, beta-lactamase ratio, antagonist mode; measured here: W530 green channel, cytotoxicity proxy
# Method in brief: (§1)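 Beta-lactamase reporter inhibition, read as CCF4 fluorescence ratio (ex 405, em 460/530 nm) after 2 h at RT. HEK293T UAS-bla cells, 2500/well, were stimulated with 9-cis-RA at 500 or 100 nM final alongside test compound for 18 h at 37 C.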
# [10] = target: Retinoic acid receptor RXR-alpha (Homo sapiens) (UniProt P19793); assay: as above; settings: HEK293T RXRa-UAS-bla, beta-lactamase ratio, antagonist mode
# Method in brief: as §1
# [11] = qHTS assay for small molecule activators of the p53 signaling pathway (AID 651743; active = well fitted activation curve with a large enough effect in the signal ratio, not every such curve was filed as active; the % refers to the signal ratio; note: series mostly up to about 92 µM; % of control where 0% means no effect); settings: HCT-116 p53RE-bla, beta-lactamase FRET ratio, 16 h; activation: stronger effect = higher value
# Method in brief: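 Following 16 hours of compound exposure at 37 C, HCT-116 cells bearing the p53RE-bla reporter were loaded with LiveBLAzer B/G FRET substrate for 2 hours at room temperature and fluorescence intensity was recorded.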
# [12] = qHTS assay for environmental chemicals that activate the Aryl hydrocarbon Receptor (AhR) signaling pathway (AID 651777); settings: 1A2-DRE human hepatoma cells, luciferase, 24 h; activation: stronger effect = higher value; note: nearly all actives have a fitted effect of over 15% in size; note: potency is the fitted concentration of half-maximal effect; for activation: % of control where 0% means no effect
# Method in brief: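 Concentration–response screening used 1,200 1A2-DRE cells per well, 24 hr compound exposure (37 C, 5% CO2), and One-Glo luminescence as the AhR-driven CYP1A2 reporter signal.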
# [13] = target: Peroxisome proliferator-activated receptor alpha (Homo sapiens) (UniProt Q07869); assay: qHTS assay for small molecule agonists of the peroxisome proliferator-activated receptor alpha (PPARalpha) signaling pathway (AID 651778); settings: PathHunter PPARalpha complementation, chemiluminescence, 6 h; max response: stronger effect = higher value; note: % of control where 0% means no effect
# Method in brief: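 Enzyme-fragment complementation assay in which ligand-bound PPARalpha translocates and forms an active enzyme that generates chemiluminescence. Cells were plated overnight, exposed to compound for 6 hr at 37 C, and then given detection reagent for 60 min at room temperature.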
# [14] = qHTS assay for small molecule agonists of the antioxidant response element (ARE) signaling pathway measured by Nrf2-dependant transcriptional activity (AID 720636; active = well fitted curve in the direction sought with a large enough effect in the repeat runs; an effect the other way counts as inactive or inconclusive;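 note: HepG2 cells with an ARE-driven luciferase reporter; % of control where 0% means no effect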)
# Method in brief: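 Attachment 6 hr at 37 C, then compound versus DMSO vehicle for 16 hr in ARE-luc HepG2 cells (1% dialyzed FBS); luminescence recorded 30 min after ONE-Glo addition at room temperature.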
# [15] = qHTS assay for small molecule agonists of the antioxidant response element (ARE) signaling pathway measured by Nrf2-dependant transcriptional activity - cell viability counter screen (AID 720653; active = well fitted curve in the direction sought with a large enough effect in the repeat runs; an effect the other way counts as inactive or inconclusive; note: potency is the fitted concentration of half-maximal effect; for max response: % is set by controls: 0 for no effect and ±100 for the full control effect); settings: ARE-bla HepG2 viability, CellTiter-Glo ATP luminescence, 16 h; max response: stronger effect = lower value
# Method in brief: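 ARE-bla HepG2 cells treated with compounds for 16 h at 37C; this counter screen measures viability as intracellular ATP by CellTiter-Glo luminescence after 30 min at room temperature.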
# [16] = qHTS assay for cell viability of HEK293 cells (AID 743288); settings: ATP luminescence (CellTiter-Glo), 18 h; max response: stronger effect = lower value; note: nearly all actives have a fitted effect of over 50% in size; note: potency is the fitted concentration of half-maximal effect; for max response: % is set by controls: 0 for no effect and ±100 for the full control effect
# Method in brief: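 Quantitative high-throughput screen: compounds were pinned onto parental HEK293 cells (2,000 per well) after a minimum 5 h settling at 37 C, incubated 18 h at 37 C, and intracellular ATP measured by luciferase luminescence.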
# [17] = qHTS assay for cell viability of the p53RE-bla HCT-116 cell line (AID 743292); note: nearly all actives have a fitted effect of over 55% in size; note: potency is the fitted concentration of half-maximal effect
# Method in brief: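 Compound-exposed HCT-116 (p53RE-bla) cells, 4,000 per well, were kept 16 h at 37 C following a 5 h preincubation. Cell number was estimated from total ATP by CellTiter-Glo luminescence read after 30 min at room temperature.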
# [18] = target: Nuclear receptor subfamily 1 group I member 2 (Rattus norvegicus) (UniProt Q9R1A7); assay: qHTS assay for small molecule activators of the rat pregnane X receptor (rPXR) signaling pathway (AID 651751; call rule not given here; note: 0% is about no effect); settings: rPXR reporter cells, luciferase (One-Glo), 24 h
# [19] = qHTS assay for small molecule activators of the nuclear factor-kappa B (NF-kB) signaling pathway (AID 651749; active = well fitted activation curve with a large enough effect in the signal ratio; the % refers to the signal ratio; note: series mostly up to about 77 µM; % of control where 0% means no effect); settings: NF-kB-bla ME-180 cells, beta-lactamase FRET ratio, 16 h; activation: stronger effect = higher value
# Method in brief: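 In this qHTS format, compounds acting as activators increase NF-kB-driven beta-lactamase in ME-180 cells, measured as disrupted FRET after 16 hr exposure at 37C and 5% CO2.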
# [20] = target: Peroxisome proliferator-activated receptor delta (Homo sapiens) (UniProt Q03181); assay: qHTS assay for small molecule agonists of peroxisome proliferator-activated receptor delta signaling (AID 588534; calls by dose curve;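 note: 0% = DMSO basal wells and 100% = positive control agonist at 10 µM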)
# Method in brief: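 Agonist-mode qHTS; reporter cells, 5 hrs 37 C pre-incubation; compound titration, 18 hrs 37 C; CCF4 dye, 2 hrs RT; fluorescence read. EC50/efficacy via Hill fit.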
# Chain of Glucocorticoid receptor (Homo sapiens) (P04150 whole entry, looked up): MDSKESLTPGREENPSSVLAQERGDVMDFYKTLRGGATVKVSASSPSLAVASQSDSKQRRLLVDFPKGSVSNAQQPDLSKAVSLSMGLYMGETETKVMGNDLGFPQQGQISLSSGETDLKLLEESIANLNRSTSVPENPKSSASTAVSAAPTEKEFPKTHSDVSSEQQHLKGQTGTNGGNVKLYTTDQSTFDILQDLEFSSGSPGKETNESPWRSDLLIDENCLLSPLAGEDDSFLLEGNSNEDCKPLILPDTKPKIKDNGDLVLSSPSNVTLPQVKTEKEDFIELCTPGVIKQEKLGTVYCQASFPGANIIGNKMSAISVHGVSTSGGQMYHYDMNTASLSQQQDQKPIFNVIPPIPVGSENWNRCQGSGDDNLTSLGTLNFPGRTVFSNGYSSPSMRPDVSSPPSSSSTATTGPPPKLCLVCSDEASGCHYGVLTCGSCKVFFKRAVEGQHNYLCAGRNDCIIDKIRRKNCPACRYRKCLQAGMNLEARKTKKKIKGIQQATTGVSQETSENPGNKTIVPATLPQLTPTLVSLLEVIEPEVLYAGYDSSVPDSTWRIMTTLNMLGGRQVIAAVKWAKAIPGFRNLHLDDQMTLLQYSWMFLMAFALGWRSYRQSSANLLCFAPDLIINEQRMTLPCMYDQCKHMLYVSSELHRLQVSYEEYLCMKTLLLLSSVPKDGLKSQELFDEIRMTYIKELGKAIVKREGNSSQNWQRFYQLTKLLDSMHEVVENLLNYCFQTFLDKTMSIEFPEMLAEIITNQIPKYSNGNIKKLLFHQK
# Chain of Vitamin D3 receptor (Homo sapiens) (P11473 whole entry, looked up): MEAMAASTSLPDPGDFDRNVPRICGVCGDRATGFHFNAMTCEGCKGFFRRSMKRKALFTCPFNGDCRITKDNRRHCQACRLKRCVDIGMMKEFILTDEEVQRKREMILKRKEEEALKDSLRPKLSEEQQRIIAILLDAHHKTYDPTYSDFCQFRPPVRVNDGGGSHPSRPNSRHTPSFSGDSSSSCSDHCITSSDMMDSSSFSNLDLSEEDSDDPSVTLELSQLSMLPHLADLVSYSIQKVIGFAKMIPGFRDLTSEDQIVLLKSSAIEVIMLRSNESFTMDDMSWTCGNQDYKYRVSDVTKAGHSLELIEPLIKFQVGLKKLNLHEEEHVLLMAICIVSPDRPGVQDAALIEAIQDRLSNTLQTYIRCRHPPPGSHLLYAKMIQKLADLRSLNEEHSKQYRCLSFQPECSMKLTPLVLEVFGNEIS
# Chain of Thyroid hormone receptor beta (Homo sapiens) (P10828 whole entry, looked up): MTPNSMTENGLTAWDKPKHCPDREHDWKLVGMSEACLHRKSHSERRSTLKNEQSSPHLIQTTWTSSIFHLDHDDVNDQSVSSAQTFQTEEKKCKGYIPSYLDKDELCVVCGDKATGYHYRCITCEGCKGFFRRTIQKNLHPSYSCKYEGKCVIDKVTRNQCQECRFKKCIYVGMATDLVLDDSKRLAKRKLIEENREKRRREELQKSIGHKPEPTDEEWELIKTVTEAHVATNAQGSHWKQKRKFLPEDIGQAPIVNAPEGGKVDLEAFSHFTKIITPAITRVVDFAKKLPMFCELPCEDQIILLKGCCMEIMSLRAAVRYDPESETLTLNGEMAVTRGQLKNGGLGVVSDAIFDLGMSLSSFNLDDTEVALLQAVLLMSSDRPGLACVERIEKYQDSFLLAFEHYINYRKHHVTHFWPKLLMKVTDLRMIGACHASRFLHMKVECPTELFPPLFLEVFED
# Chain of Estrogen receptor (Homo sapiens) (P03372 whole entry, looked up): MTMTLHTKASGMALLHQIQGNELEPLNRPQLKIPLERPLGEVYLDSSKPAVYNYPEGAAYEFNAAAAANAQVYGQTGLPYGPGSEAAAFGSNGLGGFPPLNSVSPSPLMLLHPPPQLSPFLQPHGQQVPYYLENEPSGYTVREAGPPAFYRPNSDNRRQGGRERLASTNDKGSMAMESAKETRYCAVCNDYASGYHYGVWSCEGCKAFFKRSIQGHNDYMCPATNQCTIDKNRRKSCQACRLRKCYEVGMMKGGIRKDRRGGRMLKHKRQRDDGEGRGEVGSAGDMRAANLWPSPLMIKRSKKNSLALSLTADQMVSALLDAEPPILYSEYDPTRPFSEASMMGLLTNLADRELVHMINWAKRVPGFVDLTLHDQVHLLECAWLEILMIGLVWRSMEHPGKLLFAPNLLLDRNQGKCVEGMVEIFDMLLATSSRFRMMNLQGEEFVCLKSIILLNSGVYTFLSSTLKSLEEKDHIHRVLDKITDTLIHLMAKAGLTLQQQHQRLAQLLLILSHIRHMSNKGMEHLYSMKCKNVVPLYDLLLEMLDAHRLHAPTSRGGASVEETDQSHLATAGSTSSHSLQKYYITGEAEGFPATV
# Chain of Nuclear receptor subfamily 1 group I member 2 (Rattus norvegicus) (Q9R1A7 whole entry, looked up): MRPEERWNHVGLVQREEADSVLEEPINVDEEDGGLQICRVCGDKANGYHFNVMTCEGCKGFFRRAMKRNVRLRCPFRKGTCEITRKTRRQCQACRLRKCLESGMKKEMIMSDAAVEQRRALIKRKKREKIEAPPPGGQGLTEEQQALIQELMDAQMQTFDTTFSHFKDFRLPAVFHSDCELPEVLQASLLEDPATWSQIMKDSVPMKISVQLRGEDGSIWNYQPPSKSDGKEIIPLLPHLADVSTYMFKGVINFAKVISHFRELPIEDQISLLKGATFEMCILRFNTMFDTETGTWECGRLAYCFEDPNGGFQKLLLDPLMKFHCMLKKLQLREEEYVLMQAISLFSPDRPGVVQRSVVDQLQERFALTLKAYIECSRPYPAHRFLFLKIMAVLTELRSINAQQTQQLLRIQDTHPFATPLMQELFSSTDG
# Chain of Retinoic acid receptor RXR-alpha (Homo sapiens) (P19793 whole entry, looked up): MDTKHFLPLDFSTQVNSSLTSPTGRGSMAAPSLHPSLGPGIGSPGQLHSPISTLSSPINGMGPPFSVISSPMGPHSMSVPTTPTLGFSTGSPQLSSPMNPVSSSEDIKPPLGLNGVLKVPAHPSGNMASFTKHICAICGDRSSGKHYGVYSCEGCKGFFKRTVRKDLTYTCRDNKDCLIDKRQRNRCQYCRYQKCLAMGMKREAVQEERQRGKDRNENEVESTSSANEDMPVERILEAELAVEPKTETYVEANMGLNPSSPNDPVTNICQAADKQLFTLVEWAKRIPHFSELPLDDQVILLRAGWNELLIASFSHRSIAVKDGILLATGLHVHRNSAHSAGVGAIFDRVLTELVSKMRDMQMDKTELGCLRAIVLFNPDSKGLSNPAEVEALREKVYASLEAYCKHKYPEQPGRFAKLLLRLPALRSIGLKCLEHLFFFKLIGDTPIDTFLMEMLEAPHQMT
# Chain of Peroxisome proliferator-activated receptor gamma (Homo sapiens) (P37231 whole entry, looked up): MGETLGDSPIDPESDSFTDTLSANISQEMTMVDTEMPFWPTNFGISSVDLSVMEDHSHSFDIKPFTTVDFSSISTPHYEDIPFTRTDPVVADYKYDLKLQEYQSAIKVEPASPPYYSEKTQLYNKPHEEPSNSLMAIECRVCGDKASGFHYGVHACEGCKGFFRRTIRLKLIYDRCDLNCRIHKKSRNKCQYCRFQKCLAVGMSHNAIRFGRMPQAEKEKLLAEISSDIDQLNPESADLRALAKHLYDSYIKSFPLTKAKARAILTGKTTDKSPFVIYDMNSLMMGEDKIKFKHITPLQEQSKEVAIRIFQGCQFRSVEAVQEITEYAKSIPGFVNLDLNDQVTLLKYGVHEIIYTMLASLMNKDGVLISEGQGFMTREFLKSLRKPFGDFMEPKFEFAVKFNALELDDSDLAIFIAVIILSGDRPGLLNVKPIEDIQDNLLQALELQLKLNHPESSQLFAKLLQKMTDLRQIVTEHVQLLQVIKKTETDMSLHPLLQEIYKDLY
# Chain of Peroxisome proliferator-activated receptor alpha (Homo sapiens) (Q07869 whole entry, looked up, the tested form may be a part): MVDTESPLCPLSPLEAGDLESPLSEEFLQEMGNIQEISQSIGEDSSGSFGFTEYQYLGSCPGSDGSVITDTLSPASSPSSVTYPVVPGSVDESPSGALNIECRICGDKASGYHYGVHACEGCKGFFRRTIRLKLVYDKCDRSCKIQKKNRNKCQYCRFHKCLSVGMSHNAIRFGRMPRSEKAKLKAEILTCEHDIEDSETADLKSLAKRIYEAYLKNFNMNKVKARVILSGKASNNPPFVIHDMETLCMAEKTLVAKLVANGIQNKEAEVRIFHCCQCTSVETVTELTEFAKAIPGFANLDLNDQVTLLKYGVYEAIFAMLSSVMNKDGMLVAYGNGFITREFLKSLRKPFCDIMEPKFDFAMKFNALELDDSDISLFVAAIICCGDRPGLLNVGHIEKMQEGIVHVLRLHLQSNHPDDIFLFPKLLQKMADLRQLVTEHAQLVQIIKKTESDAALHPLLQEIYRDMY
# Chain of Peroxisome proliferator-activated receptor delta (Homo sapiens) (Q03181 whole entry, looked up): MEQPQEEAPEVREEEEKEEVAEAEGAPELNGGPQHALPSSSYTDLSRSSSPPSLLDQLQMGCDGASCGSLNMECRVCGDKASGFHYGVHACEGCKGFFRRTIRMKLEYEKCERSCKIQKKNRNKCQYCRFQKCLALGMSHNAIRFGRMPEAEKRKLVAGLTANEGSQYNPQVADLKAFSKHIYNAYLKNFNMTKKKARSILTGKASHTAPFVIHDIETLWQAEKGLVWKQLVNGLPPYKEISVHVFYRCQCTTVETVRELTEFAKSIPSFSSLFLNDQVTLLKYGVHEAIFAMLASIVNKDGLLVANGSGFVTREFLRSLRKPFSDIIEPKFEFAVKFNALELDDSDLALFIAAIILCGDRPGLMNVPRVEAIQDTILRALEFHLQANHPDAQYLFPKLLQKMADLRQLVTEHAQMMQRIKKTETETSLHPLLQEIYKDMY
smiles,measurement,setting,value
COc1ccc(C(O)(c2cncnc2)C2CC2)cc1 (stereo not drawn),Potency,[1],inactive
same,Potency,[2],inactive
same,activation,[3],-6.63% (inactive)
same,Potency,[4],inactive
same,Potency,[5],inactive
same,outcome,[6],inactive
same,Potency,[7],inactive
same,Potency,[8],inactive
same,max response,[9],8.99%
same,max response,[10],1.16% (inactive)
same,activation,[11],-2.74% (inactive)
same,activation,[12],-0.591% (inactive)
same,max response,[13],-2.81% (inactive)
same,Potency,[14],inactive
same,max response,[15],-13.4% (inactive)
same,max response,[16],-5.84% (inactive)
same,Potency,[17],inactive
same,max response,[18],3.59% (inactive)
NS(=O)(=O)C(F)(F)C(F)(F)C(F)(F)C(F)(F)C(F)(F)C(F)(F)C(F)(F)C(F)(F)F,Potency,[1],inactive
same,Potency,[2],inactive
same,activation,[3],-2.51% (inactive)
same,Potency,[8],inactive
same,max response,[9],-4.16%
same,max response,[10],-55.1% (inactive)
same,activation,[11],13.9% (inactive)
same,activation,[19],3.4% (inactive)
same,activation,[12],4% (inactive)
same,Potency,[14],inactive
same,max response,[15],-2.62% (inactive)
same,max response,[16],-13.7% (inactive)
same,Potency,[17],inactive
same,max response,[18],-9.61% (inactive)
CCOP(=S)(OCC)Oc1cnc2ccccc2n1,Potency,[1],inactive
same,Potency,[2],inactive
same,activation,[3],-1.45% (inactive)
same,Potency,[4],inactive
same,Potency,[8],inactive
same,max response,[9],6.33%
same,max response,[10],-25.5% (inactive)
same,activation,[11],6.75% (inactive)
same,activation,[19],-0.487% (inactive)
same,Potency,[12],35.5 µM (active)
same,max response,[13],-1.06% (inactive)
same,max response,[15],3.82% (inactive)
same,max response,[16],-3.73% (inactive)
same,Potency,[17],inactive
same,max response,[18],7.55% (inactive)
O=[N+]([O-])c1ccc(Oc2ccc(C(F)(F)F)cc2[N+](=O)[O-])cc1,Potency,[1],inactive
same,Potency,[2],inactive
same,activation,[3],-2.99% (inactive)
same,outcome,[20],inactive
same,Potency,[4],3.55 µM (active)
same,outcome,[6],inactive
same,Potency,[8],inactive
same,max response,[9],-9.24%
same,max response,[10],0.243% (inactive)
same,activation,[11],-0.528% (inactive)
same,activation,[12],9.12% (inactive)
same,max response,[13],-0.519% (inactive)
same,max response,[15],-18.9% (inactive)
same,max response,[16],-11.9% (inactive)
same,Potency,[17],inactive
same,max response,[18],11.4% (inactive)
CCC[CH2][Sn]([CH2]CCC)[CH2]CCC,Potency,[1],15.8 µM [inhibitor] (active)
same,Potency,[2],inactive
same,activation,[3],-13.3% (inactive)
same,activation,[12],-0.508% (inactive)
same,Potency,[15],15.8 µM (active)
same,Potency,[16],28.2 µM (active)
same,Potency,[17],28.2 µM (active)
same,max response,[18],-14% (inactive)
COc1ccc(O)c(C(C)(C)C)c1,Potency,[1],inactive
same,Potency,[2],inactive
same,activation,[3],-14% (inactive)
same,Potency,[4],inactive
same,Potency,[5],inactive
same,Potency,[7],inactive
same,Potency,[8],inactive
same,max response,[9],-10.9%
same,max response,[10],7.69% (inactive)
same,activation,[11],1.43% (inactive)
same,activation,[12],3.77% (inactive)
same,max response,[13],1.63% (inactive)
same,Potency,[14],inactive
same,max response,[15],1.24% (inactive)
same,max response,[16],-7.51% (inactive)
same,Potency,[17],inactive
same,max response,[18],3.52% (inactive)
